Bioassay records: PubChem, National Center for Advancing Translational Sciences (NCATS)
This excerpt belongs to a sample that is enriched for hits.
Pf Dd2 growth: qHTS Primary assay for Inhibitors of Plasmodium falciparum Dd2 growth in vitro | P. falciparum Dd2 growth, SYBR Green, 72 h | Potency, µM (titrated, usually from 28.9 µM), for inactives: at the highest dose activity, negative = inhibition, usual class: inhibitors | hit rate 4.3% among 120,000 | AID 1347417, 2020; active means well fitted inhibition curve with a large enough effect;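 further: plate controls were DMSO vehicle for no effect and reference drug for full effect; nearly all actives have a fitted effect of over 65% in size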
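Readout: SYBR Green fluorescence, 485 nm excitation, 535 nm emission, after ~16 h lysis at 37C. Before that, Dd2-infected red cells (2.5% hematocrit) grew 72 h with compound, 29 uM top final concentration.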
* hit, by the source's call; [ ] = another dose, or the depositor's remark. Potency means the concentration at half of the fitted maximal effect.

How did CCn1cc(S(=O)(=O)c2cccc(C)c2)c(=O)c2cc(F)c(N3CCN(c4ccccc4)CC3)cc21 do in these assays?
Pf Dd2 growth: inactive

Results for N#Cc1cccc(-c2ccc(=O)n3c2[C@@H]2C[C@@H](CN(C(=O)NC4CCCCC4)C2)C3)c1 ?
Pf Dd2 growth: 15.3%[44.1 µM]

Results for COCCN1C(=O)c2ccccc2C(C(=O)Nc2nc(C)c(C)s2)C12CCCC2 (stereo not given) ?
Pf Dd2 growth: 7.94µM*

What do the screens show for `COCC(=O)NC[C@H]1CCN(Cc2ccc(C)s2)C[C@H]1N(C)C`?
Pf Dd2 growth: inactive

Results for Cc1ccc(C(=O)NC2CCN(c3cc(-c4ccccc4)[nH]n3)CC2)c(C)c1 ?
Pf Dd2 growth: inactive

Results for COc1ncccc1-c1cnc2n[nH]c(-c3ccc4c(c3)OCO4)c2n1 ?
Pf Dd2 growth: inactive

How did COc1ccc(-c2nc3c(c(=O)[nH]2)CCN(C(=O)c2nccc4ccccc24)C3)cc1 do in these assays?
Pf Dd2 growth: 5.01µM*

What do the screens show for `Cn1c(CNCC2(COc3cccnc3)C[C@@H](O)[C@@H](O)C2)nc2ccccc21` (stereo not given in full)?
Pf Dd2 growth: 5.1%

Results for Cc1cccc(C(=O)N2CC(C(=O)N(C)C)C3(CCOCC3)C2)c1 (stereo not given) ?
Pf Dd2 growth: -3.3%

What do the screens show for `CCc1noc(-c2cn(C3CCCN(C(=O)c4ccc(F)c(F)c4)C3)nn2)n1` (stereo not given)?
Pf Dd2 growth: inactive

Results for CCc1ccc(NC(=O)COc2ccc(-c3nnc4n3CCCC4)cc2)cc1 ?
Pf Dd2 growth: 3.98µM*

How did O=C(NCC1CCCO1)N1CC(c2nc(CCOCC3CCCC3)no2)C1 (stereo not given) do in these assays?
Pf Dd2 growth: -5.8%

How did O=C(c1ccccc1-c1nn[nH]n1)N1CCOCC(O)(CN2CCCC2)C1 (stereo not given) do in these assays?
Pf Dd2 growth: -2.1%

Results for Cc1ccc(CNC(=O)N2CCCCCCNC(=O)[C@@H]3CCCC[C@@H]32)cc1 ?
Pf Dd2 growth: -17.5%

What do the screens show for `Cn1nccc1C(=O)N[C@@H]1CN(Cc2ccccc2)C[C@H]1CO`?
Pf Dd2 growth: 12.6µM*

How did O=C(NC1CCN(c2cc(-c3cccs3)[nH]n2)CC1)c1ccc(F)c(Cl)c1 do in these assays?
Pf Dd2 growth: inactive

How did CCOc1ccc(C(=O)N[C@H]2CCOC[C@H]2C2CCOCC2)o1 do in these assays?
Pf Dd2 growth: -4.2%

What do the screens show for `CCN1c2cc(C(=O)NCc3cc(OC)ccc3OC)ccc2C(=O)N2CCCCC21` (stereo not given)?
Pf Dd2 growth: -4.1%

What do the screens show for `CS(=O)(=O)N1CCCN(Cc2ccc(C#N)cc2)CCNC(=O)CC1c1ccccc1` (stereo not given)?
Pf Dd2 growth: -18.0%

How did CCOCC(=O)N1CCC2(CC1)c1nccn1-c1ccccc1CN2C do in these assays?
Pf Dd2 growth: 22.8%[5.79 µM]

How did COc1ccc(C(=O)NCc2nnc3ccc(-c4ccc(C)c(C)c4)nn23)cc1F do in these assays?
Pf Dd2 growth: -15.7%

What do the screens show for `COCC(=O)N[C@H]1CO[C@H]2[C@@H]1OC[C@@H]2Nc1nccc(-c2cccc(C#N)c2)n1`?
Pf Dd2 growth: 11.2µM*

How did O=C(O)c1ccc(C2CCCN(C(=O)c3cccc(N4CCOCC4)c3)C2)cc1 (stereo not given) do in these assays?
Pf Dd2 growth: -0.7%

Results for CCOCc1nc(C2CCCN(C(=O)Cc3ccc(C)cc3)C2)no1 (stereo not given) ?
Pf Dd2 growth: -21.5%

What do the screens show for `CC(=O)NC1(C)CCN(Cc2ccc(-c3ccccc3Oc3ccccc3)cc2)C1` (stereo not given)?
Pf Dd2 growth: 7.08µM*

What do the screens show for `CN(C)C(=O)C1CN(C(=O)Nc2cc(F)c(F)c(F)c2)CC12CCOCC2` (stereo not given)?
Pf Dd2 growth: 6.3%

How did COC1C(=O)N(C2CCN(C(=O)c3sc(C)nc3C)CC2)C12CCOCC2 (stereo not given) do in these assays?
Pf Dd2 growth: -4.9%

How did COc1ccc(CN2CCC3(CC2)CNc2ccccc2[S+](=O)([O-])N3)cc1 do in these assays?
Pf Dd2 growth: inactive

How did CCSc1ncc(CN2CC[C@@H](NC(=O)c3cnccn3)[C@H](O)C2)cn1 do in these assays?
Pf Dd2 growth: -10.4%

How did FC(F)(F)c1ccc(-c2noc(-c3ncn4c3COC(c3ccccc3Cl)C4)n2)cc1 (stereo not given) do in these assays?
Pf Dd2 growth: -11.6%

Results for O=C(N[C@@H]1C[C@H](Cn2cc(CN3CCS(=O)(=O)CC3)nn2)[C@@H](O)[C@H]1O)c1cncnc1 ?
Pf Dd2 growth: 28.2%

What do the screens show for `CN1CC(=O)N(c2ccccc2)Cc2c(NCCCc3ccccc3)ncnc21`?
Pf Dd2 growth: 6.31µM*

What do the screens show for `c1coc(CN2CCc3c(sc4ncnc(N5CCOCC5)c34)C2)c1`?
Pf Dd2 growth: 8.91µM*

What do the screens show for `O=C(O)CC1CCOCC1`?
Pf Dd2 growth: 77.0%

Results for O=C(COc1ccc(Cl)cc1)N1CCC[C@H]1c1nc(-c2ccc(F)cc2)no1 ?
Pf Dd2 growth: -24.1%

How did COc1cccc(N2C(=O)NC(=NC3CCCCC3)C23CCCN(CCC(C)C)C3)c1 (stereo not given) do in these assays?
Pf Dd2 growth: 11.2µM*

How did CCOC(=O)c1c(S(=O)(=O)N2CCC(C(=O)N3CCN(c4ccccc4F)CC3)CC2)c(C)n(C)c1C do in these assays?
Pf Dd2 growth: inactive
